Results published in PubChem BioAssay AID1159580 (chemical genetic matrix, 2015).
Out of some 5,500 compounds screened, about 2,000 (36%) were called active. Roughly 18% stayed inconclusive and do not appear here. Rule as the data show it: active = normalized growth mostly below about 0.91 (no sharp cut-off); inconclusive = no clear call, values can overlap the other calls; inactive = mostly above about 0.92. The list shows a part of the results.

Experiment: chemical genetic growth profiling, strain panel (AID 1159580);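 also: tested at 20 µM; growth read once vehicle control cultures reached saturation at 30 °C; 1 = growth at the plate median or of vehicle wells; lower values mean less growth of the strain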
Conditions: S. cerevisiae deletion strains, growth OD
[1] = locus YAL021C, strain ccr4, active compounds read low
[2] = locus YAL026C, strain drs2, active compounds read low
[3] = locus YAL030W, strain snc1, active compounds read low
[4] = locus YBL061C, strain skt5, active compounds read low
[5] = locus YBR009C, strain hhf1, active compounds read low
[6] = locus YBR023C, strain chs3, active compounds read low
[7] = locus YBR231C, strain swc5, active compounds read low
[8] = locus YBR279W, strain paf1, active compounds read low
[9] = locus YCL011C, strain gbp2, active compounds read low
[10] = locus YCL016C, strain dcc1, active compounds read low
[11] = locus YCL069W, strain vba3, active compounds read low
[12] = locus YCR088W, strain abp1, active compounds read low
[13] = locus YDL005C, strain med2, active compounds read low
[14] = locus YDL040C, strain nat1, active compounds read low
[15] = locus YDR001C, strain nth1, active compounds read low
[16] = locus YDR069C, strain doa4, active compounds read low
[17] = locus YDR137W, strain rgp1, active compounds read low
[18] = locus YDR159W, strain sac3, active compounds read low
[19] = locus YDR297W, strain sur2, active compounds read low
[20] = locus YDR334W, strain swr1, active compounds read low
[21] = locus YDR335W, strain msn5, active compounds read low
[22] = locus YDR392W, strain spt3, active compounds read low
[23] = locus YEL003W, strain gim4, active compounds read low
[24] = locus YEL037C, strain rad23, active compounds read low
[25] = locus YEL061C, strain CIN8 (second series), active compounds read low
[26] = locus YER015W, strain faa2, active compounds read low
[27] = locus YER016W, strain bim1, active compounds read low
[28] = locus YER111C, strain swi4, active compounds read low
[29] = locus YER155C, strain BEM2 (second series), active compounds read low
[30] = locus YFR010W, strain ubp6, active compounds read low
[31] = locus YGL167C, strain pmr1, active compounds read low
[32] = locus YGL173C, strain kem1, active compounds read low
[33] = locus YGL227W, strain vid30, active compounds read low
[34] = locus YGL240W, strain doc1, active compounds read low
[35] = locus YGL253W, strain hxk2, active compounds read low
[36] = locus YHR013C, strain ard1, active compounds read low
[37] = locus YHR027C, strain rpn1, active compounds read low
[38] = locus YHR030C, strain SLT2, active compounds read low
[39] = locus YHR079C, strain IRE1, active compounds read low
[40] = locus YHR142W, strain chs7, active compounds read low
[41] = locus YJL092W, strain hpr5, active compounds read low
[42] = locus YJL095W, strain BCK1 (second series), active compounds read low
[43] = locus YJL095W, strain BCK1, active compounds read low
[44] = locus YJL115W, strain asf1, active compounds read low
[45] = locus YJL129C, strain trk1, active compounds read low
[46] = locus YJL154C, strain vps35, active compounds read low
[47] = locus YJL164C, strain tpk1, active compounds read low
[48] = locus YJL166W, strain qcr8, active compounds read low
[49] = locus YJR066W, strain TOR1, active compounds read low
[50] = locus YKL160W, strain elf1, active compounds read low
[51] = locus YKR026C, strain gcn3, active compounds read low
[52] = locus YKR091W, strain srl3, active compounds read low
[53] = locus YLL001W, strain dnm1, active compounds read low
[54] = locus YLL026W, active compounds read low
[55] = locus YLL041C, strain sdh2, active compounds read low
[56] = locus YLR027C, strain aat2, active compounds read low
[57] = locus YLR113W, strain HOG1, active compounds read low
[58] = locus YLR221C, strain rsa3, active compounds read low
[59] = locus YLR258W, strain gsy2, active compounds read low
[60] = locus YLR262C, strain YPT6 (second series), active compounds read low
[61] = locus YLR320W, strain mms22, active compounds read low
[62] = locus YLR342W, strain FKS1, active compounds read low
[63] = locus YLR357W, strain rsc2, active compounds read low
[64] = locus YLR370C, strain arc18, active compounds read low
[65] = locus YLR384C, strain iki3, active compounds read low
[66] = locus YML120C, strain ndi1, active compounds read low
[67] = locus YMR058W, strain fet3, active compounds read low
[68] = locus YMR129W, active compounds read low
[69] = locus YMR205C, strain PFK2, active compounds read low
[70] = locus YMR231W, strain pep5, active compounds read low
[71] = locus YNL071W, strain lat1, active compounds read low
[72] = locus YNL183C, strain NPR1, active compounds read low
[73] = locus YNL209W, strain ssb2, active compounds read low
[74] = locus YNL248C, strain rpa49, active compounds read low
[75] = locus YNL322C, strain KRE1 (second series), active compounds read low
[76] = locus YNR049C, strain mso1, active compounds read low
[77] = locus YOR001W, strain rrp6, active compounds read low
[78] = locus YOR070C, strain gyp1, active compounds read low
[79] = locus YOR080W, strain dia2, active compounds read low
[80] = locus YOR083W, strain WHI5, active compounds read low
[81] = locus YOR106W, strain vam3, active compounds read low
[82] = locus YOR231W, strain MKK1, active compounds read low
[83] = locus YOR265W, strain rbl2, active compounds read low
[84] = locus YOR270C, strain vph1, active compounds read low
[85] = locus YOR290C, strain snf2, active compounds read low
[86] = locus YPL051W, strain arl3, active compounds read low
[87] = locus YPL078C, strain atp4, active compounds read low
[88] = locus YPL106C, strain sse1, active compounds read low
[89] = locus YPL240C, strain hsp82, active compounds read low
[90] = locus YPL256C, strain CLN2, active compounds read low

Measured: normalized growth

COc1cccc2c1C(=O)c1c(O)c3c(c(O)c1C2=O)C[C@@](O)(C(C)=O)C[C@@H]3O[C@H]1C[C@H](N)[C@H](O)[C@H](C)O1
inactive: [2] 0.959 | [3] 0.946 | [4] 0.953 | [6] 0.953 | [7] 0.913 | [8] 0.968 | [9] 0.969 | [10] 1 | [11] 0.966 | [12] 0.981 | [13] 0.962 | [14] 0.941 | [15] 0.958 | [16] 0.922 | [17] 0.956 | locus YDR195W, strain ref2 0.983 | [19] 0.967 | [20] 0.903 | [21] 0.987 | [22] 0.976 | [23] 0.989 | [24] 0.974 | [25] 0.951 | [27] 0.993 | [28] 0.991 | [30] 0.91 | [31] 0.986 | [32] 0.97 | [33] 0.941 | [36] 0.933 | [37] 0.94 | [38] 0.994 | [39] 0.989 | [40] 0.956 | [41] 0.975 | [42] 0.977 | [43] 1.01 | [46] 0.957 | [47] 0.97 | [49] 0.954 | [50] 0.963 | [51] 0.971 | [52] 0.971 | [53] 0.981 | [54] 0.986 | [55] 0.971 | [56] 0.976 | [57] 1.01 | [58] 0.977 | [59] 0.991 | [60] 0.919 | [62] 0.967 | [63] 0.917 | [64] 0.97 | [65] 0.966 | [66] 0.959 | [67] 0.922 | locus YMR125W, strain sto1, active compounds read low 0.966 | [68] 0.978 | [70] 0.968 | [72] 0.971 | [73] 0.945 | [75] 0.975 | [76] 0.965 | [77] 0.96 | [78] 0.977 | [79] 0.951 | [80] 0.972 | [81] 0.911 | [82] 1.01 | [83] 0.949 | [84] 0.919 | [85] 0.995 | [86] 0.958 | [88] 1.1 | [89] 0.98 | [90] 0.987
active: [1] 0.872 | [5] 0.894 | [18] 0.836 | [26] 0.914 | [29] 0.802 | [34] 0.621 | [35] 0.907 | [44] 0.885 | [45] 0.53 | [48] 0.827 | [61] 0.727 | [69] 0.873 | [71] 0.848 | [74] 0.706 | [87] 0.891

COc1cccc2c1C(=O)c1c(O)c3c(c(O)c1C2=O)C[C@@](O)(C(=O)CO)C[C@@H]3OC1C[C@H](N)[C@H](O)[C@H](C)O1 (stereo partly specified)
inactive: locus YBR171W, strain sec66, active compounds read low 0.928 | [22] 0.919 | [32] 1.01 | [88] 1.14
active: [1] 0.166 | [2] 0.696 | [3] 0.691 | [4] 0.708 | [5] 0.282 | [6] 0.676 | [7] 0.342 | [8] 0.681 | [9] 0.636 | [10] 0.37 | [11] 0.718 | [12] 0.767 | [13] 0.701 | [14] 0.762 | [15] 0.878 | [16] 0.595 | [17] 0.572 | [18] 0.221 | locus YDR195W, strain ref2 1.23 [resistant] | [19] 0.606 | [20] 0.337 | [21] 0.431 | [23] 0.603 | [24] 0.864 | [25] 0.607 | [26] 0.49 | [27] 0.481 | [28] 0.766 | [29] 0.515 | [30] 0.65 | [31] 0.905 | [33] 0.429 | [34] 0.246 | [35] 0.247 | [36] 0.35 | [37] 0.496 | [38] 0.778 | [39] 0.79 | [40] 0.538 | [41] 0.691 | [42] 0.622 | [43] 0.781 | [44] 0.319 | [45] 0.138 | [46] 0.732 | [47] 0.439 | [48] 0.302 | locus YJL187C, strain SWE1, active compounds read low 0.643 | [49] 0.787 | [50] 0.56 | [51] 0.849 | [52] 0.869 | [53] 0.545 | [54] 0.623 | [55] 0.602 | [56] 0.543 | [57] 0.779 | [58] 0.475 | [59] 0.565 | [60] 0.533 | [61] 0.176 | [62] 0.622 | [63] 0.49 | [64] 0.902 | [65] 0.651 | [66] 0.676 | [67] 0.509 | [68] 0.828 | [69] 0.513 | [70] 0.246 | [71] 0.272 | [72] 0.801 | [73] 0.656 | [74] 0.107 | [75] 0.886 | [76] 0.798 | [77] 0.469 | [78] 0.569 | [79] 0.627 | [80] 0.572 | [81] 0.214 | [82] 0.815 | [83] 0.619 | [84] 0.24 | [85] 0.589 | [86] 0.481 | [87] 0.534 | [89] 0.544 | [90] 0.757

CC(=O)[C@]1(O)Cc2c(O)c3c(c(O)c2[C@@H](O[C@H]2C[C@H](N)[C@H](O)[C@H](C)O2)C1)C(=O)c1ccccc1C3=O
active: locus YAL040C, strain CLN3, active compounds read low 0.208 | locus YCL061C, strain MRC1 (second series), active compounds read low 0.0781 | locus YDR150W, strain NUM1, active compounds read low 0.0885 | locus YDR363W, strain ESC2, active compounds read low 0.478 | locus YER002W, strain NOP16, active compounds read low 0.193 | locus YGR229C, strain SMI1, active compounds read low 0.0661 | locus YJR075W, strain HOC1, active compounds read low 0.0942 | locus YMR263W, strain SAP30, active compounds read low 0.785 | locus YNL128W, strain TEP1, active compounds read low 0.18 | locus YNL153C, strain GIM3, active compounds read low 0.59 | locus YNL175C, strain NOP13, active compounds read low 0.178 | locus YNL197C, strain WHI3, active compounds read low 0.183 | locus YNL224C, strain SQS1, active compounds read low 0.165 | locus YOR083W, strain WHI5 (second series), active compounds read low 0.178 | locus YPL055C, strain LGE1, active compounds read low 0.0958 | locus YPL241C, strain CIN2, active compounds read low 0.0639
